Laboratory results published in the supplement of paper PMC6518042.
Unmarked numbers belong to inactive results.

What follows are compounds tested on Pectobacterium parmentieri SCC3193 (assay: DuctApe activity index (growth/respiration on compound as sole nutrient source, blank-subtracted) (activity index (0-3)); higher = stronger utilization of the compound, active = 3 or more). Settings: nutrient role (plate category): carbon.
Experimental: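 Biolog Phenotype Microarray plates PM1, PM2A (carbon), PM3 (nitrogen) and PM4 (phosphorus/sulfur) inoculated with P. parmentieri SCC3193 in M9-C minimal salts medium with Biolog dye A, and read in the OmniLog for 46 h. Each well was tested in triplicate and the experiment was run twice. DuctApe computed a blank-subtracted activity index (AV, 0-3) from the mean curves; growth is positive at AV >= 3 and negative at AV <= 2.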

**Q.** How did the DuctApe activity index turn out when `CO[C@@H]1O[C@H](CO)[C@H](O)[C@H](O)[C@H]1O` [b-Methyl-D-Galactoside] was run?
**A.** 2

**Q.** For `OCc1ccccc1O[C@@H]1O[C@H](CO)[C@@H](O)[C@H](O)[C@H]1O` [Salicin], which DuctApe activity index is on record?
**A.** 3 (active)

**Q.** With `C[C@@H](O)CC(=O)O` [b-Hydroxybutyric acid] as the compound, how does the DuctApe activity index read?
**A.** 0

**Q.** Which DuctApe activity index does the source give for `OC[C@H](O)C(O)[C@@H](O)CO` [L-Arabitol] here?
**A.** 0

**Q.** For `NCC(=O)N1CCC[C@H]1C(=O)O`, which DuctApe activity index is on record?
**A.** 0

**Q.** Which DuctApe activity index does the source give for `O=C[C@H](O)[C@@H](O)[C@H](O)[C@H](O)CO[C@@H]1O[C@H](CO)[C@@H](O)[C@H](O)[C@H]1O` [Gentiobiose] here?
**A.** 3 (active)

**Q.** For `O=C(O)CO` [Glycolic acid], which DuctApe activity index is on record?
**A.** 0

**Q.** How did the DuctApe activity index turn out when `COC(=O)[C@@H](C)O` [D-Lactic acid Methyl Ester] was run?
**A.** 1

**Q.** Which DuctApe activity index does the source give for `O=C(O)[C@]1(O)C[C@@H](O)[C@@H](O)[C@H](O)C1` [Quinic acid] here?
**A.** 0

**Q.** With `C/C(=C/C(=O)O)C(=O)O` [Citraconic acid] as the compound, how does the DuctApe activity index read?
**A.** 0

**Q.** Which DuctApe activity index does the source give for `OC[C@H]1O[C@@H]2O[C@H]3[C@H](O)[C@@H](O)[C@@H](O[C@H]4[C@H](O)[C@@H](O)[C@@H](O[C@H]5[C@H](O)[C@@H](O)[C@@H](O[C@H]6[C@H](O)[C@@H](O)[C@@H](O[C@H]7[C@H](O)[C@@H](O)[C@@H](O[C@H]8[C@H](O)[C@@H](O)[C@@H](O[C@H]9[C@H](O)[C@@H](O)[C@@H](O[C@H]1[C@H](O)[C@H]2O)O[C@@H]9CO)O[C@@H]8CO)O[C@@H]7CO)O[C@@H]6CO)O[C@@H]5CO)O[C@@H]4CO)O[C@@H]3CO` [g-Cyclodextrin] here?
**A.** 0

**Q.** For `CC(=O)CC(=O)O` [Acetoacetic acid], which DuctApe activity index is on record?
**A.** 0

**Q.** How did the DuctApe activity index turn out when `OC[C@H]1OC(O)[C@H](O)[C@@H](O)[C@H]1O` (stereo partly drawn) [D-Galactose] was run?
**A.** 3 (active)

**Q.** `OC[C@H]1O[C@@H](O[C@@H]2[C@@H](CO)OC(O)(CO)[C@H]2O)[C@H](O)[C@@H](O)[C@H]1O` (mixture of isomers) [Lactulose] was tested. Which DuctApe activity index did it give?
**A.** 3 (active)

**Q.** How did the DuctApe activity index turn out when `OC[C@H]1O[C@@H]2O[C@H]3[C@H](O)[C@@H](O)[C@@H](O[C@H]4[C@H](O)[C@@H](O)[C@@H](O[C@H]5[C@H](O)[C@@H](O)[C@@H](O[C@H]6[C@H](O)[C@@H](O)[C@@H](O[C@H]7[C@H](O)[C@@H](O)[C@@H](O[C@H]8[C@H](O)[C@@H](O)[C@@H](O[C@H]1[C@H](O)[C@H]2O)O[C@@H]8CO)O[C@@H]7CO)O[C@@H]6CO)O[C@@H]5CO)O[C@@H]4CO)O[C@@H]3CO` [b-Cyclodextrin] was run?
**A.** 0

**Q.** How did the DuctApe activity index turn out when `CCC(=O)C(=O)O` [a-Ketobutyric acid] was run?
**A.** 0

**Q.** `OCC1(O)OC[C@@H](O)[C@H](O)[C@@H]1O` (stereo partly drawn) [D-Tagatose] was tested. Which DuctApe activity index did it give?
**A.** 0

**Q.** Which DuctApe activity index does the source give for `CC(O)(CC(=O)O)C(=O)O` (stereo not given) [Citramalic acid] here?
**A.** 0

**Q.** `O=C(CO)[C@@H](O)[C@H](O)[C@H](O)CO[C@H]1O[C@H](CO)[C@@H](O)[C@H](O)[C@H]1O` [Palatinose] was tested. Which DuctApe activity index did it give?
**A.** 0

**Q.** With `OC1OC[C@@H](O)[C@@H](O)[C@@H]1O` (stereo partly drawn) [D-Arabinose] as the compound, how does the DuctApe activity index read?
**A.** 1
